# Experimental data published in PubChem BioAssay (NCI).
# About 79,000 compounds went through this panel and 15% of them were active in at least one assay; those are over-represented in the sample as a whole. Unmarked numbers belong to inactive results. Calls of active or inactive are those of the source. No stated cut-off is given here; in the data, active means growth inhibition above about 70%; inactive means the rest.
# Key:
# [1] = NCI Yeast Anticancer Drug Screen. Data for the wt1 strain (AID 149);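 further: 0% = growth of vehicle-treated wt1 cultures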; details: S. cerevisiae wt1 strain (SPY 50644) growth inhibition, hits give high values
# In short: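 Measured: growth of wt1 yeast under compound versus vehicle treatment, reported as inhibition.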
# [2] = NCI Yeast Anticancer Drug Screen. Data for the rad50EPP+ strain (AID 151);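 further: 0% = growth of vehicle-treated control cultures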; details: S. cerevisiae rad50 mutant strain, hits give high values
# In short: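 Exposing the rad50EPP+ strain to each compound, growth was compared with vehicle-only cultures to give inhibition.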
# [3] = NCI Yeast Anticancer Drug Screen. Data for the mgt1 strain (AID 153); details: S. cerevisiae mgt1 mutant growth inhibition, hits give high values
# In short: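 Genetically defined yeast (mgt1) treated with compound; inhibition of growth expressed against vehicle-treated controls.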
# [4] = NCI Yeast Anticancer Drug Screen. Data for the rad50 strain (AID 155);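 further: 0% = growth of vehicle-only cultures of the same strain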; details: S. cerevisiae rad50 strain growth inhibition, hits give high values
# In short: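 Growth of the mutant yeast was measured after compound exposure and referenced to vehicle-treated cultures.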
# [5] = NCI Yeast Anticancer Drug Screen. Data for the mec2-1 strain (AID 157); details: S. cerevisiae mec2-1 strain, hits give high values
# In short: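 Readout is yeast growth inhibition, normalised to vehicle-treated controls, in the mec2-1 strain exposed to compound.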
# [6] = NCI Yeast Anticancer Drug Screen. Data for the rad14 strain (AID 159);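 further: 0% = growth of vehicle-treated control cultures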; details: S. cerevisiae rad14 strain growth inhibition, hits give high values
# In short: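 Here, inhibition of yeast growth was measured after compound exposure, using a strain with a genetic defect in DNA damage repair and vehicle-treated cultures as the reference.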
# [7] = NCI Yeast Anticancer Drug Screen. Data for the sgs1 mgt1 strain (AID 161);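 further: 0% = growth of cultures given vehicle only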; details: S. cerevisiae sgs1 mgt1 strain, hits give high values
# In short: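 Percent growth inhibition was derived by comparing compound-exposed mutant yeast with vehicle-exposed cultures. The strain carries alterations in DNA damage repair.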
# [8] = NCI Yeast Anticancer Drug Screen. Data for the CLN2oe strain (AID 163);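 further: 0% = growth of vehicle-only control cultures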; details: S. cerevisiae CLN2oe strain, hits give high values
# In short: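 Values reflect how much compound exposure reduced yeast growth, referenced to vehicle-exposed cells. Assay organism is a strain with a defined genetic change affecting cell-cycle control.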
# [9] = NCI Yeast Anticancer Drug Screen. Data for the cln2 rad14 strain (AID 165);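 further: 0% = growth equal to vehicle treated cultures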; details: S. cerevisiae cln2 rad14 strain, hits give high values
# In short: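 Relative to vehicle controls, growth inhibition of compound-treated cln2 rad14 yeast was recorded.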
# [10] = NCI Yeast Anticancer Drug Screen. Data for the bub3 strain (AID 167); details: S. cerevisiae bub3 mutant strain, hits give high values
# In short: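 Whole-cell yeast assay. The mutant strain was incubated with compounds, and growth inhibition was determined by comparison with vehicle-treated cells.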
# [11] = NCI Yeast Anticancer Drug Screen. Data for the wt2 strain (AID 169);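 further: 0% = growth of vehicle-treated yeast cultures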; details: S. cerevisiae wt2 strain growth inhibition, hits give high values
# In short: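 Values express reduction in yeast growth under compound treatment, referenced to vehicle-treated cells.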
# [12] = NCI Yeast Anticancer Drug Screen. Data for the mlh1 strain (AID 171);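 further: 0% = growth of vehicle-treated control cultures of the same strain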; details: S. cerevisiae mlh1 strain growth inhibition, hits give high values
# In short: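 Steps: expose the defined-mutant yeast strain to compound; expose a parallel culture to vehicle; measure growth; express compound effect as inhibition relative to the vehicle culture.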
# [13] = NCI Yeast Anticancer Drug Screen. Data for the sgs1 strain (AID 173);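 further: 0% = growth of vehicle-only control cultures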; details: S. cerevisiae sgs1 mutant, hits give high values
# In short: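 Treat defined-mutant yeast with compound; measure growth; calculate inhibition relative to vehicle-treated cells.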
# [14] = NCI Yeast Anticancer Drug Screen. Data for the mlh1 rad18 strain (AID 175); details: S. cerevisiae mlh1 rad18 strain growth inhibition, hits give high values
# In short: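 Test agents were incubated with a yeast strain of defined genotype (DNA damage repair defect). Inhibition of growth was derived by comparison with vehicle-exposed cultures.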
# [15] = NCI Yeast Anticancer Drug Screen. Data for the rad18 strain (AID 177); details: S. cerevisiae rad18 mutant growth inhibition, hits give high values
# In short: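 A genetically defined yeast mutant impaired in DNA damage repair was treated with test compounds, then its growth was measured against cultures receiving vehicle alone.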
# [16] = at 5.0 µM (retest, dose inferred, filed as 0.5)
# [17] = at 50.0 µM (retest, dose inferred, filed as 5.0)
smiles,measurement,setting,value
O=C(Nn1c(-c2ccccc2)nc2ccccc2c1=O)c1ccc(Cl)cc1,growth inhibition,[1]; at 1.2 µM,23%
same,growth inhibition,[1]; at 3.7 µM,15%
same,growth inhibition,[1]; at 11.0 µM,17%
same,growth inhibition,[1]; at 33.0 µM,54%
same,growth inhibition,[1]; at 100.0 µM,96% (active)
same,growth inhibition,[2]; at 1.2 µM,-1%
same,growth inhibition,[2]; at 3.7 µM,-11%
same,growth inhibition,[2]; at 11.0 µM,-2%
same,growth inhibition,[2]; at 33.0 µM,16%
same,growth inhibition,[2]; at 100.0 µM,27%
same,growth inhibition,[3]; at 1.2 µM,-4%
same,growth inhibition,[3]; at 3.7 µM,-19%
same,growth inhibition,[3]; at 11.0 µM,-17%
same,growth inhibition,[3]; at 33.0 µM,50%
same,growth inhibition,[3]; at 100.0 µM,94% (active)
same,growth inhibition,[4]; at 1.2 µM,26%
same,growth inhibition,[4]; at 3.7 µM,9%
same,growth inhibition,[4]; [16],-24%
same,growth inhibition,[4]; at 11.0 µM,31%
same,growth inhibition,[4]; at 33.0 µM,70% (active)
same,growth inhibition,[4]; [17],68%
same,growth inhibition,[4]; at 50.0 µM,66.5%
same,growth inhibition,[4]; at 100.0 µM,95% (active)
same,growth inhibition,[5]; at 1.2 µM,-15%
same,growth inhibition,[5]; at 3.7 µM,-24%
same,growth inhibition,[5]; [16],-3%
same,growth inhibition,[5]; at 11.0 µM,-1%
same,growth inhibition,[5]; at 33.0 µM,28%
same,growth inhibition,[5]; [17],9%
same,growth inhibition,[5]; at 50.0 µM,36.4%
same,growth inhibition,[5]; at 100.0 µM,93% (active)
same,growth inhibition,[6]; at 1.2 µM,-11%
same,growth inhibition,[6]; at 3.7 µM,-5%
same,growth inhibition,[6]; at 11.0 µM,-15%
same,growth inhibition,[6]; at 33.0 µM,76% (active)
same,growth inhibition,[6]; at 100.0 µM,91% (active)
same,growth inhibition,[7]; [16],0%
same,growth inhibition,[7]; [17],24%
same,growth inhibition,[7]; at 50.0 µM,56.5%
same,growth inhibition,[8]; at 1.2 µM,12%
same,growth inhibition,[8]; at 3.7 µM,-8%
same,growth inhibition,[8]; at 11.0 µM,-23%
same,growth inhibition,[8]; at 33.0 µM,12%
same,growth inhibition,[8]; at 100.0 µM,94% (active)
same,growth inhibition,[9]; [16],-20%
same,growth inhibition,[9]; [17],16%
same,growth inhibition,[9]; at 50.0 µM,49.5%
same,growth inhibition,[10]; at 1.2 µM,43%
same,growth inhibition,[10]; at 3.7 µM,52%
same,growth inhibition,[10]; [16],-19%
same,growth inhibition,[10]; at 11.0 µM,72% (active)
same,growth inhibition,[10]; at 33.0 µM,93% (active)
same,growth inhibition,[10]; [17],68%
same,growth inhibition,[10]; at 50.0 µM,68.7%
same,growth inhibition,[10]; at 100.0 µM,95% (active)
same,growth inhibition,[11]; at 1.2 µM,5%
same,growth inhibition,[11]; at 3.7 µM,6%
same,growth inhibition,[11]; at 11.0 µM,5%
same,growth inhibition,[11]; at 33.0 µM,51%
same,growth inhibition,[11]; at 100.0 µM,95% (active)
same,growth inhibition,[12]; at 1.2 µM,5%
same,growth inhibition,[12]; at 3.7 µM,1%
same,growth inhibition,[12]; at 11.0 µM,26%
same,growth inhibition,[12]; at 33.0 µM,69%
same,growth inhibition,[12]; at 100.0 µM,95% (active)
same,growth inhibition,[13]; at 1.2 µM,23%
same,growth inhibition,[13]; at 3.7 µM,19%
same,growth inhibition,[13]; at 11.0 µM,33%
same,growth inhibition,[13]; at 33.0 µM,78% (active)
same,growth inhibition,[13]; at 100.0 µM,96% (active)
same,growth inhibition,[14]; [16],-46%
same,growth inhibition,[14]; [17],68%
same,growth inhibition,[14]; at 50.0 µM,71.9% (active)
same,growth inhibition,[15]; at 1.2 µM,-2%
same,growth inhibition,[15]; at 3.7 µM,-2%
same,growth inhibition,[15]; at 11.0 µM,13%
same,growth inhibition,[15]; at 33.0 µM,70% (active)
same,growth inhibition,[15]; at 100.0 µM,95% (active)
